Rows were chosen to be rich in hits. Some 19% of all compounds tested hit in one or more screens of this group.
TDP1 cell CPT = growth inhibition of DT40 Tdp1-/-;hTDP1 cells with camptothecin (screen for TDP1 inhibitors); chicken DT40 Tdp1-/-;hTDP1 cells + 20 nM CPT, ATP luminescence, 48 h; Potency, µM (doses to about 46.2 µM), hits mostly inhibitors; 420,000 compounds, 12% hits; further: nearly all actives have a fitted effect of over 55% in size
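Chicken DT40 Tdp1-/- cells stably complemented with human TDP1 were seeded at 400 cells/well in medium containing 20 nM camptothecin, exposed to pin-transferred compounds, and grown at 37 °C for at least 48 hr. Viability was read as ATP luminescence.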
IL-1B inflam inh = inhibitors of inflammasome signaling (IL-1 beta secretion); THP-1 LPS/ATP IL-1B secretion, AlphaLISA, 16 h; stronger effect = lower value; 360,000 compounds, 4.7% hits; activity change, % at 57.5 µM; in the data active means activity change below about -50%; inconclusive means mostly about -30% to -49%
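THP-1 cells pretreated 1 hr with compounds (up to 57.5 uM final), then stimulated with LPS (250 ng/mL final) plus ATP (1.25 mM final); secreted IL-1B measured by AlphaLISA after 16 hr, decreased signal indicating inhibition.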
HT1080-NT tox = kills 2HG-producing HT-1080-NT fibrosarcoma cells; HT-1080-NT fibrosarcoma viability, CellTiter-Glo ATP luminescence, 48 h; Potency, µM (top dose mostly 46.1 µM), hits mostly cytotoxic; 360,000 compounds, 1.6% hits; AID 686970;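 further: NT is the 2HG producing partner of a matched IDH1 knockdown line; nearly all actives have a fitted effect of over 55% in size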
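HT-1080-NT; 750 cells/well; 5% FBS RPMI; 48 h compound, 37 degrees C; CellTiter-Glo luminescence; curve fitting and curve-class assignment.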
TDP1 cell noCPT = qHTS for Inhibitors of human tyrosyl-DNA phosphodiesterase 1 (TDP1): qHTS in cells in absence of CPT. DT40 Tdp1-/- hTDP1 cells, no CPT, ATP luminescence, 48 h. Potency, µM (doses to about 46.2 µM), hits mostly inhibitors. 420,000 compounds, 15% hits. AID 686978, 2013; further: nearly all actives have a fitted effect of over 55% in size
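Growth kinetics read by CellTiter-Glo luminescence after ≥48 hr at 37 °C. Cells: DT40 Tdp1-/- stably carrying human TDP1, 400 per well, compound exposure in the absence of CPT (DMSO vehicle).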
HT1080 IDH1KD tx = kills HT-1080 cells with IDH1 knockdown. HT-1080 IDH1 knockdown viability, ATP luminescence, 48 h. Potency, µM (top dose mostly 46.1 µM), hits mostly cytotoxic. 360,000 compounds, 2% hits. AID 686971
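After a 2 h attachment period, IDH1KD HT-1080 cells took pin-transferred compound for 48 h at 37 °C; ATP-based luminescence after 10 min room-temperature reagent incubation reported viability.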
Hits are given with their value; 0 = inactive; ? = inconclusive; - = not tested or not shown; [ ] = dose if it differs, or a comment. Unless noted, the call rests on the fitted dose curve; in most records, active means well fitted curve in the direction sought with a large enough effect; inconclusive means small, poorly fitted or top-dose-only effect, or another doubt; inactive means no such curve, though single readings can be large; an effect the other way counts as inactive or inconclusive.

SMILES	TDP1 cell CPT	IL-1B inflam inh	HT1080-NT tox	TDP1 cell noCPT	HT1080 IDH1KD tx
CCOC(=O)C1(C(=O)OCC)NC(=O)CC1CC (centres undefined)	0	0	0	0	0
COc1ccc(C2CN=NC23CCCc2ccccc2C3=O)cc1 (centres undefined)	?	0	?	23µM	?
CCOC(=O)Cn1c(CN(Cc2ccccc2)Cc2ccccc2)nc2c1c(=O)n(C)c(=O)n2C	21µM	0	0	?	0
Cc1ccc(N(C)C(=O)c2ccc3c(Cl)c4c(nc3c2)CCC4)cc1C	?	-65.5	0	?	?
CC12CC(NC(=O)N1c1cccc(C(=O)N3CCCCC3)c1)c1ccccc1O2 (centres undefined)	0	0	0	0	0
CCOc1ccc(CNC(=S)Nc2ccccc2)cc1Cl	?	-79	0	?	0
CNc1nc(NCCOc2ccccc2)c2sccc2n1	18.4µM	0	0	20.6µM	?
O=C(Cc1ccc(OCC2CCCCC2)cc1)NO	10µM	-	-	11µM	-
CCN(CC(=O)Nc1ccc(S(=O)(=O)N2CCOCC2)cc1)Cc1ccccc1	0	0	0	0	0
CCOC(=O)c1cccc(NC(=O)c2ccccc2C)c1	0	0	0	?	0
BrC(=C\c1ccccc1)/C=N/N1CCN(Cc2ccccc2)CC1	1.84µM	0	0	3.26µM	0
Cc1cccc(CCNC(=O)CCc2c(C)nc3c4c(C)cc(C)nc4nn3c2C)c1	?	-	-	0	-
Cc1ccccc1N(C(=O)c1snc(C(N)=O)c1N)C(C(=O)NC1CCCCC1)c1ccc(O)cc1 (centres undefined)	?	0	?	?	9.2µM
Cc1nnsc1-c1nc2ccccc2n1C(CCc1ccccc1)c1nc2ccccc2[nH]1 (centres undefined)	?	0	0	?	0
COc1ccc(NC(=O)c2ccc(-n3c(C)ccc3C)cc2)c(OC)c1	?	-75	0	?	0
CCCC(c1nnnn1CC1CCCO1)N1CCN(c2cc(Cl)ccc2C)CC1 (centres undefined)	?	0	0	?	0
CCN(CC)S(=O)(=O)c1ccc2oc(C(=O)NCc3ccccc3OC)c(C)c2c1	7.3µM	-	-	10µM	-
Cc1ccc(S(=O)(=O)N2CCc3cc(C(=O)N(C)Cc4ccccc4)ccc32)cc1	15µM	-	-	13µM	-
COc1ccccc1-n1cnc2sc(-c3ccccc3)cc2c1=O	?	0	0	12µM	0
CCn1c(N2CCN(S(=O)(=O)c3ccccc3C(F)(F)F)CC2)nc2ccccc21	?	-52	?	16µM	0
CC1(C)N=C(N)N=C(N)N1c1ccc(OCC(=O)Nc2ccccc2)c(Cl)c1	1.2µM	0	0.73µM	0.73µM	0.37µM
COc1ccccc1-n1c(-c2cn(C)nc2C)n[nH]c1=S	0	0	0	0	0
O=C(Nc1ccc2c(c1)OCO2)c1cc(-c2cccnc2)nc2ccccc12	0	0	0	?	0
CC(C)C[C@@H](CN1CCC[C@@H]1CN1C(=S)NC[C@@H]1Cc1ccc(O)cc1)N1C[C@H](Cc2ccccc2)N(CCc2ccccc2)C1=S	?	0	0	?	0
COc1ccc(-c2csc3ncn(-c4ccccc4OC)c(=O)c23)cc1OC	?	0	0	23µM	?
SMILES	TDP1 cell CPT	IL-1B inflam inh	HT1080-NT tox	TDP1 cell noCPT	HT1080 IDH1KD tx
COc1ccc(NC2CCCN(C(=O)CSc3ccccn3)C2)cc1OC (centres undefined)	0	0	0	0	0
O=C(Nc1cc(SCCO)cc([N+](=O)[O-])c1)c1ccco1	0	0	0	?	0
CCn1c(=O)cc(OCC(=O)Nc2ccccc2Cl)c2ccccc21	0	-	-	0	-
CCN(CC)CCSc1nc(O)c(-c2ccccc2)c(=O)n1-c1ccccc1	0	0	0	0	0
Cc1ccccc1C(=O)NCCNC(=O)c1cnccn1	0	0	0	0	0
CCCCCNc1nc2sc3c(c2c(=O)n1-c1cccc(Cl)c1)CCN(C)C3	12µM	-57	15µM	12µM	?
CC(C)(C)c1cc(CSC(=S)NC2CCS(=O)(=O)C2)c(Br)c(C(C)(C)C)c1 (centres undefined)	6.5µM	-58	?	12µM	?
Cn1c(=O)n(C)c2cc(N3CCOCC3)c(NS(=O)(=O)c3cccc(C#N)c3)cc21	18µM	-	-	?	-
O=C(c1ccco1)N1CCN(c2ncnc3c2nnn3Cc2ccccc2Cl)CC1	?	0	0	23.1µM	0
CC(C)CC(=O)NC(Nc1ccc([N+](=O)[O-])cc1)C(Cl)(Cl)Cl (centres undefined)	18.4µM	0	?	23.1µM	0
CCCCN(C)S(=O)(=O)c1cc2c(cc1Br)CCN2C(=O)C1CC1	4.1µM	0	0	3.7µM	0
Cc1c(C(=O)OC2CCC(C)CC2)[nH]c2c1C(=O)CC(c1ccccc1Cl)C2 (centres undefined)	5.2µM	-	-	4.6µM	-
Cc1ccccc1NC(=O)c1c(C)oc2ccc(O)c(CN3CCOCC3)c12	21µM	-	-	23µM	-
Cn1cccc1C(=O)C(=O)Nc1ccc(F)c(F)c1	0	0	0	0	0
CCCCNc1ccc(-c2nc(-c3ccccn3)no2)cc1[N+](=O)[O-]	0	-	-	0	-
CC1Cc2ccccc2N1C(=O)CSc1nnc(-c2ccccc2)c(-c2ccccc2)n1 (centres undefined)	21µM	?	0	?	0
CCN(CC)S(=O)(=O)c1cccc2cccnc12	0	0	0	0	0
COC(=O)c1ccc([C@H](NC(=O)c2ccco2)[C@]2(C)C[C@H]2C2CCCCC2)cc1	?	0	0	?	0
Cc1cc(C)c(C(=O)NCC(=O)c2ccccc2)c(C)c1	0	0	0	?	0
CCCCOc1ccc(C(=O)NCC2(c3ccccc3)CCOCC2)cc1	20.6µM	0	0	?	0
CCC(C)NC(=O)c1cc(-c2cccs2)nc2ccccc12 (centres undefined)	0	0	0	?	0
NC1=NC(=O)/C(=C/c2cccs2)S1	0	0	0	0	0
COc1ccc(NC(=O)CSc2nc3cccnc3n2C)cc1	0	0	0	0	0
COC(=O)C1=C(C)NC(=O)CC1c1cc2c(cc1Br)OCO2 (centres undefined)	0	0	0	0	0
COc1cc2ccc(=O)oc2c(OC)c1OC	0	-	-	0	-
SMILES	TDP1 cell CPT	IL-1B inflam inh	HT1080-NT tox	TDP1 cell noCPT	HT1080 IDH1KD tx
O=C(NCCN1CCN(c2cccc(Cl)c2)CC1)c1cccn2c(=O)c3ccccc3nc12	0	0	0	0	0
CCN1C(=O)[C@H]2[C@@H](c3ccc(-c4cccc(Cl)c4)cc3)N[C@@](C)(C(=O)OC)[C@H]2C1=O	16.4µM	0	0	13µM	0
S=C(Nc1ccc(Oc2ccccc2)cc1)Nc1cccnc1	?	0	0	?	0
COc1ccc(C#Cc2c(C=O)n(C)c3ccccc23)cc1	?	0	0	?	0
CC(C)N1CCc2c(sc(NC(=O)c3cc(-c4cccs4)nc4ccccc34)c2C(N)=O)C1	18µM	0	?	9.2µM	?
COc1ccc(NC(=O)CN2CCC(C)CC2)c([N+](=O)[O-])c1	8.2µM	?	0	8.2µM	0

Assay outcomes deposited in PubChem BioAssay by National Center for Advancing Translational Sciences (NCATS).
